Laboratory results taken from PubChem BioAssay (Tox21).
Records with an inconclusive call do not appear. Entries that show only a call come without a potency. The source made the active and inactive calls. Calls follow the shape of the dose curve; as a rule, active = well fitted activation curve with a large enough effect in the signal ratio in the repeat runs (not every such curve was filed as active); inconclusive = weak or mixed curves; inactive = flat fitted curve, though single readings scatter; the % refers to the signal ratio.

Assay: qHTS assay to identify small molecule agonists of H2AX (AID 1224845)
Settings: CHO-K1 phospho-H2AX Ser139 HTRF, 3 h; series mostly up to 154 µM
Excerpt: National Center for Advancing Translational Sciences [NCATS]
NIH Chemical Genomics Center [NCGC]
U.S. Environmental Protection Agency [EPA]
National Institutes of Environmental Health Sciences [NIEHS]
National Toxicology Program [NTP]
U.S. Food and Drug Administration [FDA]
HTRF phospho-H2AX (Ser139) assay (Cisbio Bioassays, US) enables the quantitative detection of the histone variant H2AX when phosphorylated on serine 139. When double-stranded DNA breaks, either by ionizing radiation or endogenous physiological processes, H2AX becomes phosphorylated at Ser139. This phospho-Ser139 serves as a sensitive biomarker for the detection of such breaks, localizing the site of DNA repair. So, HTRF phospho-H2AX Ser139 is a pertinent assay to study genome stability, the cell cycle, DNA repair, and it serves as a biomarker for cancer, and to understand aging. Wild type CHO-K1 cells were used to identify the inducers of Phospho-H2AX Ser 139 from the Tox21 10K compound collections.
Tox21 Assay Protocol Summary:
The CHO-K1 cells suspended in culture medium containing 10% FBS were dispensed at 1000 cells/ 3 ul/well in 1536-well white wall/solid bottom plates (Greiner Bio-One North America, NC) using a Multidrop Combi (Thermo Fisher Scientific Inc., Waltham, MA). After the assay plates were incubated at 37C overnight, 23 nl of compounds at 15 concentrations (from 5-48 columns) or positive control (from 1 to 4 columns) were transferred to the assay plates using a Pintool station (Wako, San Diego, CA) into each well resulting in a final DMSO concentration of 0.76%. After 3hr incubation at 37C, 1 uL/well Supplemented Lysis buffer (diluted 100 fold blocking reagent in lysis buffer) (HTRF Phospho-H2A.X (S139) Assay kit from Cisbio US Inc., Bedford, MA) was added using a Flying Reagent Dispenser (FRD) (Aurora Discovery, CA). After 10sec spin at 1000 rpm in a plate centrifuge, the assay plates were incubated at room temperature for 30 min. Then followed by the addition of 1 uL/well detection buffer (containing a mixture of two antibodies, one labeled with cryptate, Anti pH2AX (S139)-K and another labeled with d2, Anti H2AX-d2) using FRD. After incubation at room temperature for 24 hr, the time resolved fluorescence at excitation 320 nm and emissions at 665 nm and 620 nm was measured using an Envision plate reader (PerkinElmer, Waltham, MA).
With `CC(=O)O[C@H]1C[C@@H]2CC[C@@H]3[C@H](CC[C@@]4(C)[C@H]3C[C@H]([N+]3(C)CCCCC3)[C@@H]4OC(C)=O)[C@@]2(C)C[C@@H]1N1CCCCC1` the Potency was “inactive”.
With `NC(N)=NN=C(/C=C/c1ccc([N+](=O)[O-])o1)/C=C/c1ccc([N+](=O)[O-])o1` the Potency was “inactive”.
For `CC(C)(Oc1ccc(Cl)cc1)C(=O)OCCCOC(=O)C(C)(C)Oc1ccc(Cl)cc1`, the Potency was “inactive”.
In the case of `CCCCCOC(=O)COc1cc(N2C(=O)C3=C(CCCC3)C2=O)c(F)cc1Cl`, the Potency is reported as “inactive”.
With `Cc1cccc(C(C)(C)C)c1O` the Potency was “inactive”.
In the case of `OCCC1CCCCN1` (stereo not given), the Potency is reported as “inactive”.
In the case of `CCCC(=O)OCC`, the Potency is reported as “inactive”.
With `CN(C)CCCNCCCN` the Potency was “inactive”.
With `Cc1ccccc1N=Nc1ccc(N=Nc2c(O)ccc3ccccc23)c(C)c1` the Potency was “inactive”.
For `CCCCCCCCCCCCC(=O)O`, the Potency was “inactive”.
With `Cc1ncsc1CCO` the Potency was “inactive”.
In the case of `CN(C)CC[C@@H](c1ccc(Br)cc1)c1ccccn1`, the Potency is reported as “inactive”.
With `OC(CCN1CCCCC1)(c1ccccc1)C1CCCCC1` (stereo not given) the Potency was “inactive”.
For `CCC(=O)OC(C)(C)C1CC=C(C)CC1` (stereo not given), the Potency was “inactive”.
In the case of `COc1ccc([C@@H]2Sc3ccccc3N(CCN(C)C)C(=O)[C@@H]2OC(C)=O)cc1`, the Potency is reported as “inactive”.
For `c1ccc(CNCc2ccccc2)cc1`, the Potency was “inactive”.
In the case of `C=C(C)C(=O)OC(C)C`, the Potency is reported as “inactive”.
With `Oc1ccc(Cc2ccccc2)cc1` the Potency was “inactive”.
In the case of `CC(C)(C)c1ccc(S)cc1`, the Potency is reported as “inactive”.
In the case of `CCc1nn(C2CCCCC2)c2cc(C3(C#N)CCC(C(=O)O)CC3)ccc12` (stereo not given), the Potency is reported as “inactive”.
With `CC(C(=O)O)c1ccc(-c2ccccc2)c(F)c1` (stereo not given) the Potency was “inactive”.
With `C=CCCCCCC` the Potency was “inactive”.
For `CCCCCCCC/C=C\CCCCCCCC(N)=O`, the Potency was “inactive”.
For `CNCC[C@@H](Oc1ccccc1C)c1ccccc1`, the Potency was “inactive”.
For `O=CNc1ccccc1`, the Potency was “inactive”.
With `CC(C)(C)c1cc(O)c(C(C)(C)C)cc1O` the Potency was “inactive”.
With `C[C@H](CCC(=O)O)[C@H]1CC[C@H]2[C@@H]3[C@H](O)C[C@@H]4C[C@H](O)CC[C@]4(C)[C@H]3CC[C@]12C` the Potency was “inactive”.
For `NCc1ccccc1`, the Potency was “inactive”.
With `O=C(NN1CCCC1)NS(=O)(=O)c1ccc(Cl)cc1` the Potency was “inactive”.
With `Cc1nc2ccccc2n1Cc1ccc(Cl)cc1` the Potency was “inactive”.
For `Cc1occc1S`, the Potency was “inactive”.
For `COc1ccc(C(C)=O)cc1`, the Potency was “inactive”.
In the case of `CC1CCc2cc(F)cc3c(=O)c(C(=O)O)cn1c23` (stereo not given), the Potency is reported as “inactive”.
For `Oc1ccc(O)c2c(O)cccc12`, the Potency was “inactive”.
For `CCCCCCCCC(CO)CCCCCC` (stereo not given), the Potency was “inactive”.
In the case of `CC(C)(C)c1cc(CO)cc(C(C)(C)C)c1O`, the Potency is reported as “inactive”.
In the case of `OCC1CC2CC1C1CCC(CO)C21` (stereo not given), the Potency is reported as “inactive”.
For `CCN(CC)CCOC(=O)C1(c2ccccc2)CCCC1`, the Potency was “inactive”.
With `CN1CCC(OC(c2ccccc2)c2ccccc2)CC1` the Potency was “inactive”.
In the case of `NCCCOCCOCCOCCCN`, the Potency is reported as “inactive”.
